Test results taken from PubChem BioAssay AID743099 (Vanderbilt Specialized Chemistry Center, 2013).
The source made the active and inactive calls. No rule for the calls is given here.

target: Muscarinic acetylcholine receptor M2 (Homo sapiens) (UniProt P08172); experiment: human M2 receptor modulation in M5 NAM selectivity check, counter-screen for M5 NAM project, cell-based, CHO-K1 hM2/Gqi5, Fluo-4 calcium flux, ACh EC20 (AID 743099); details: series mostly up to 30 µM; % max ACh response: at the top concentration
Sequence (P08172 whole entry, looked up): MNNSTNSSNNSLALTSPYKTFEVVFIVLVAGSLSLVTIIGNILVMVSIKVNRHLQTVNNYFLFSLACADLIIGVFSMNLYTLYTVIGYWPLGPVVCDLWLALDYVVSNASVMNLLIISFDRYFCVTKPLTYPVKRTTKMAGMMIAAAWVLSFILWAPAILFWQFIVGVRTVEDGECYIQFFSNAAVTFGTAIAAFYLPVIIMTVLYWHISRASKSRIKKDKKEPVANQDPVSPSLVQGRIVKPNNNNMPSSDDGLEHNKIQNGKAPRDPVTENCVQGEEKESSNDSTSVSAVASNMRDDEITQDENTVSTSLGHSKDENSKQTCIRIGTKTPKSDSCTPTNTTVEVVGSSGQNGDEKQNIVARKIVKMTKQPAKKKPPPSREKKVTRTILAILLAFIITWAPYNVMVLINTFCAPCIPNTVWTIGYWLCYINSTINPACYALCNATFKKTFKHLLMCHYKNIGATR

Row | Compound | % max ACh response
1 | O=C(c1ccc(F)cc1)N1CCN2C(=O)c3ccccc3C12c1ccccc1 (stereo not given) | 77.1 (inactive)
2 | O=C(c1cc(F)cc(F)c1)N1CCN2C(=O)c3ccccc3C12c1ccc(Cl)cc1 (stereo not given) | 79.1 (inactive)
3 | O=C(c1ccc(F)c(F)c1)N1CCN2C(=O)c3ccccc3C12c1ccccc1 (stereo not given) | 80.5 (inactive)
4 | O=C(c1ccc(F)c(F)c1)N1CCN2C(=O)c3ccccc3[C@@]12c1ccc(Cl)cc1 | 83.3 (inactive)
5 | O=C(c1ccc(F)c(F)c1)N1CCN2C(=O)c3ccccc3C12c1ccc(Cl)cc1 (stereo not given) | 83.7 (inactive)
